Measured values reported in PubChem BioAssay (Tox21).
Records with an inconclusive call do not appear. Activity calls are given as the source filed them. Unless noted, the call rests on the fitted dose curve.

Tested on: not listed separately
Assay: cAMP Responsive Elements (CRE) small molecule agonists, cell-based qHTS assay (AID 1963590)
Conditions: CRE-bla HEK293T, beta-lactamase FRET ratio, 3 h; series mostly up to 92.4 µM; activation: at the top concentration
Outline: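 A CRE-responsive beta-lactamase reporter in HEK 293T cells was used. Treatment ran 3 h at 37 C; detection used LiveBLAzer B/G FRET substrate for 2 h at room temperature.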
On the % scale 0 is the no-effect control and ±100 the full control effect.

Row | SMILES | activation
1 | CC1(c2ccc(Oc3ccccc3)cc2)OC(=O)N(Nc2ccccc2)C1=O (stereo not given) | 0.352% (inactive)
2 | C=CC(=O)NCNC(=O)C=C | -3.73% (inactive)
3 | CC(C)N(C(=O)COc1nnc(C(F)(F)F)s1)c1ccc(F)cc1 | 0.275% (inactive)
4 | CCC(CC)(CNC(=O)CCCO)c1cccc(OC)c1 | -1.27% [at 42.5 µM] (inactive)
5 | Oc1cccc(Cl)c1 | 0.331% (inactive)
6 | CCOP(=S)(OCC)Oc1ccc(S(C)=O)cc1 (stereo not given) | 3.99% (inactive)
7 | O=c1[nH]c2ccccc2o1 | 0.256% (inactive)
8 | CN1C(=S)CN=C(c2ccccc2)c2cc(Cl)ccc21 | 6.08% [at 42.5 µM] (inactive)
9 | C=C(C)[C@H]1CN[C@H](C(=O)O)[C@H]1CC(=O)O | 0.234% [at 42.5 µM] (inactive)
10 | C[C@@H](N)[C@@H](O)c1ccccc1 | 0.334% [at 42.5 µM] (inactive)
11 | CCCCCCCCCCCCN(C)C | 1.09% (inactive)
12 | CC(Cc1ccc2c(c1)OCO2)NO (stereo not given) | -0.398% (inactive)
13 | CC[C@@H](CO)NC(=O)[C@@H]1C=C2c3cccc4c3c(cn4C)C[C@H]2N(C)C1 | 1.05% [at 42.5 µM] (inactive)
14 | NC(=O)CS(=O)C(c1ccccc1)c1ccccc1 (stereo not given) | 0.457% [at 42.5 µM] (inactive)
15 | CCOP(=O)(OCC)Oc1cc(C)nc(C(C)C)n1 | 0.637% (inactive)
16 | CNP(=O)(OC)Oc1ccc(C(C)(C)C)cc1Cl (stereo not given) | 14.4% (inactive)
17 | COC(=O)c1ccccc1S(=O)(=O)NC(=O)Nc1nc(C)nc(OC)n1 | 3.37% (inactive)
18 | CCOP(=S)(S)OCC | -0.0035% (inactive)
19 | O=[N+]([O-])c1cccc2cccnc12 | -0.204% (inactive)
20 | Clc1cccc(SC2CCNCC2)n1 | 0% [at 42.5 µM] (inactive)
21 | CCCCC(CC)COC(=O)OOC(C)(C)C (stereo not given) | 0.0521% (inactive)

Tested on: not listed separately
Assay: cAMP Responsive Elements (CRE) small molecule antagonists, cell-based qHTS assay (AID 1963591; active means well fitted inhibition curve with a large enough effect in the signal ratio in the repeat runs, not every such curve was filed as active; the % refers to the signal ratio; further: potency means the concentration at half of the fitted maximal effect)
Conditions: CRE-bla HEK293T, beta-lactamase FRET ratio; series mostly up to 92.4 µM; activity change, negative = inhibition: at the top concentration
Outline: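 HEK293T cells carrying a CRE-driven beta-lactamase reporter receive compound and NKH477 (0.25 uM final) for 3 h. Fluorescence from LiveBLAzer B/G FRET substrate is read after 2 h at room temperature.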

Row | SMILES | Potency | activity change, negative = inhibition
22 | CC1(c2ccc(Oc3ccccc3)cc2)OC(=O)N(Nc2ccccc2)C1=O (stereo not given) | 61.5 µM (active) | 
23 | Oc1cc(Cl)cc(Cl)c1 |  | 0.984% (inactive)
24 | CCC(CC)(CNC(=O)CCCO)c1cccc(OC)c1 |  | -0.701% [at 42.4 µM] (inactive)
25 | Oc1cccc(Cl)c1 |  | 0.618% (inactive)
26 | CCOP(=S)(OCC)Oc1ccc(S(C)=O)cc1 (stereo not given) |  | 5.59% (inactive)
27 | O=c1[nH]c2ccccc2o1 |  | -0.593% (inactive)
28 | CN1C(=S)CN=C(c2ccccc2)c2cc(Cl)ccc21 |  | 13.4% [at 42.4 µM] (inactive)
29 | C=C(C)[C@H]1CN[C@H](C(=O)O)[C@H]1CC(=O)O |  | -7.21% [at 42.4 µM] (inactive)
30 | C[C@@H](N)[C@@H](O)c1ccccc1 |  | -3.84% [at 42.4 µM] (inactive)
31 | Cc1ccc2nc3sc(=O)sc3nc2c1 |  | 1.33% [at 18.9 µM] (inactive)
32 | O=[N+]([O-])c1c(Cl)c(Cl)cc(Cl)c1Cl |  | 3.49% (inactive)
33 | CCCCN(CCCC)C(=S)[S-].CCCCN(CCCC)C(=S)[S-].[Zn+2] | 21.7 µM (active) | 
34 | CC(Cc1ccc(O)cc1)NCC(O)c1cc(O)cc(O)c1 (stereo not given) |  | 13.7% [at 42.4 µM] (inactive)
35 | CC(Cc1ccc2c(c1)OCO2)NO (stereo not given) |  | 12.1% (inactive)
36 | CC[C@@H](CO)NC(=O)[C@@H]1C=C2c3cccc4c3c(cn4C)C[C@H]2N(C)C1 |  | 6.53% [at 42.4 µM] (inactive)
37 | NC(=O)CS(=O)C(c1ccccc1)c1ccccc1 (stereo not given) |  | -1.19% [at 42.4 µM] (inactive)
38 | CCOP(=O)(OCC)Oc1cc(C)nc(C(C)C)n1 |  | 1.02% (inactive)
39 | CNP(=O)(OC)Oc1ccc(C(C)(C)C)cc1Cl (stereo not given) |  | 13.8% (inactive)
40 | O=C1C(=O)c2cccc3cccc1c23 |  | 1.03% (inactive)
41 | Cc1ccccc1OP(=O)(Oc1ccccc1C)Oc1ccccc1C |  | -1.55% (inactive)
42 | CCOP(=S)(S)OCC |  | -7.08% (inactive)
43 | O=[N+]([O-])c1cccc2cccnc12 |  | 21% (inactive)
44 | CCCCC(CC)COC(=O)OOC(C)(C)C (stereo not given) |  | -10% (inactive)

Target: Beta-2 adrenergic receptor (Homo sapiens) (UniProt P07550)
Sequence (P07550 whole entry, looked up): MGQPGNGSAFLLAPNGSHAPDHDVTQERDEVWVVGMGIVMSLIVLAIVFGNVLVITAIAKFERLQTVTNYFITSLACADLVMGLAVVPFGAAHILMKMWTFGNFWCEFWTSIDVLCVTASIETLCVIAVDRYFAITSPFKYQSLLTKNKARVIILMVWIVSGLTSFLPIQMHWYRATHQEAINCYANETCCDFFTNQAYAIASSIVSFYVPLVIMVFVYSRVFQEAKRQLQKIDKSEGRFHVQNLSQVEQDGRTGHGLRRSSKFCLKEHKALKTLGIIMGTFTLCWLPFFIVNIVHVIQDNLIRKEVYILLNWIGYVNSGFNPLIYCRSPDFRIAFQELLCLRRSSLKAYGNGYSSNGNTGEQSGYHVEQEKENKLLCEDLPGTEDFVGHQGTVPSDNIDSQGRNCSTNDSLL
Assay: Adrenergic beta2 receptor (ADRB2) small molecule antagonists, cell-based qHTS assay (AID 1963592); further: nearly all actives have a fitted effect of over 50% in size; further: potency means the concentration at half of the fitted maximal effect
Conditions: CHO-ADRB2 cells, isoproterenol-stimulated cAMP HTRF ratio, 0.5 h; series mostly up to 92.4 µM; activity change, negative = inhibition: at the top concentration
Outline: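 Cells (CHO, stable ADRB2 overexpression) incubated 18-20hr at 37C; compounds added from DMSO; agonist mix (1nM isoproterenol, 100uM IBMX, 25uM Ro-20-1724) added; 0.5hr RT; d2-cAMP and anti-cAMP-cryptate added; 1hr RT; 665/615 nm read.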

Row | SMILES | activity change, negative = inhibition | Potency
45 | Oc1cc(Cl)cc(Cl)c1 | -7.09% (inactive) | 
46 | C=CC(=O)NCNC(=O)C=C | -11% (inactive) | 
47 | COc1ccc(C(c2ccc(OC)cc2)C(Cl)(Cl)Cl)cc1 | 4.84% (inactive) | 
48 | CC(C)N(C(=O)COc1nnc(C(F)(F)F)s1)c1ccc(F)cc1 | -11.4% (inactive) | 
49 | CCC(CC)(CNC(=O)CCCO)c1cccc(OC)c1 | 0.278% [at 42.5 µM] (inactive) | 
50 | Oc1cccc(Cl)c1 | -7.11% (inactive) | 
51 | O=c1[nH]c2ccccc2o1 | 1.81% (inactive) | 
52 | CN1C(=S)CN=C(c2ccccc2)c2cc(Cl)ccc21 | -15.8% [at 42.5 µM] (inactive) | 
53 | C=C(C)[C@H]1CN[C@H](C(=O)O)[C@H]1CC(=O)O | 17.6% [at 42.5 µM] (inactive) | 
54 | Oc1ccc(C2(c3ccc(O)cc3)c3ccccc3-c3ccccc32)cc1 | -10.3% (inactive) | 
55 | C[C@@H](N)[C@@H](O)c1ccccc1 | -5.72% [at 42.5 µM] (inactive) | 
56 | CC(C)(Cl)[N+](=O)[O-] | -12.3% (inactive) | 
57 | Cc1ccc2nc3sc(=O)sc3nc2c1 | -4.14% [at 19 µM] (inactive) | 
58 | CC1(C)CN=C(NN=C(/C=C/c2ccc(C(F)(F)F)cc2)/C=C/c2ccc(C(F)(F)F)cc2)NC1 | -0.641% (inactive) | 
59 | O=[N+]([O-])c1c(Cl)c(Cl)cc(Cl)c1Cl | -0.788% (inactive) | 
60 | CCCCCCCCCCCCN(C)C | -6.88% (inactive) | 

Row | SMILES | activity change, negative = inhibition | Potency
61 | CC(Cc1ccc2c(c1)OCO2)NO (stereo not given) | -4.4% (inactive) | 
62 | CS(=O)(=O)c1ccc(C(=O)C2C(=O)CCCC2=O)c(Cl)c1COCC(F)(F)F | 1.38% (inactive) | 
63 | NC(=O)CS(=O)C(c1ccccc1)c1ccccc1 (stereo not given) | 10.8% [at 42.5 µM] (inactive) | 
64 | CCOP(=O)(OCC)Oc1cc(C)nc(C(C)C)n1 | -13% (inactive) | 
65 | CCOP(=S)(OCC)Oc1cc(C)nc(N(CC)CC)n1 | 0.859% (inactive) | 
66 | CNP(=O)(OC)Oc1ccc(C(C)(C)C)cc1Cl (stereo not given) | -19.8% (inactive) | 
67 | O=C1C(=O)c2cccc3cccc1c23 | -19.5% (inactive) | 
68 | COC(=O)c1ccccc1S(=O)(=O)NC(=O)Nc1nc(C)nc(OC)n1 | 2.99% (inactive) | 
69 | c1csc(-c2ccc(-c3cccs3)s2)c1 | -10.7% (inactive) | 
70 | Cc1ccccc1OP(=O)(Oc1ccccc1C)Oc1ccccc1C | 6.06% (inactive) | 
71 | CCOP(=S)(S)OCC | 0.926% (inactive) | 
72 | CC(C)[C@H](C(=O)O[C@H](C#N)c1cccc(Oc2ccccc2)c1)c1ccc(Cl)cc1 | 1.51% (inactive) | 
73 | Clc1cccc(SC2CCNCC2)n1 |  | 15 µM (active)
74 | CCCCC(CC)COC(=O)OOC(C)(C)C (stereo not given) | -0.19% (inactive) | 
75 | O=[N+]([O-])c1cc(C(F)(F)F)c(Cl)c([N+](=O)[O-])c1Cl | -4.23% (inactive) | 
